Source: PubChem BioAssay AID602350 (Broad Institute, 2012)
Potency and affinity values are given separately. Calls of active or inactive are those of the source.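 Rule for the calls: active = absorbance falls by 30% or more versus neutral controls, with a potency fitted within twice the top valid dose; inconclusive = no clear call, values can overlap the other calls; inactive = change opposite to expected direction, plus the rest.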

molecular target: Protein disulfide-isomerase (Homo sapiens) (UniProt P07237); assay: inhibition of PDI-driven insulin aggregation – biochemical, turbidity, absorbance, cherry-picked samples, dose response (AID 602350); details: recombinant PDI insulin aggregation, absorbance 650 nm, 90 min; series mostly up to 19.5 µM
Sequence (P07237 whole entry, looked up): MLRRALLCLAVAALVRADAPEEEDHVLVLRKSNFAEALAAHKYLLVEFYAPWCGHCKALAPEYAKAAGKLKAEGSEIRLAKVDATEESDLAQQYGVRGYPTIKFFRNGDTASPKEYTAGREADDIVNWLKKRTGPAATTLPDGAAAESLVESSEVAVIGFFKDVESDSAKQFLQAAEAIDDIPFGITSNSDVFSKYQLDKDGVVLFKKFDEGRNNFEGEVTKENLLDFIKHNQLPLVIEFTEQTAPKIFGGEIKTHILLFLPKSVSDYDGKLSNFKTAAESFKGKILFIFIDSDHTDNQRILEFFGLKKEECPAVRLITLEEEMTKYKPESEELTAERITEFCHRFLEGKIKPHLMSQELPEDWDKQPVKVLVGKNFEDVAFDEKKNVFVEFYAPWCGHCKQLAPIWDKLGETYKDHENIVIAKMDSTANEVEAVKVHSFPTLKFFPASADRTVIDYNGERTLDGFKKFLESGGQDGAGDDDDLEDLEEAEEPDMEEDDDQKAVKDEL

outcome, inactive:
CNC[C@@H]1Oc2c(NS(C)(=O)=O)cccc2C(=O)N([C@@H](C)CO)C[C@H]1C
CN1CCN(C(=O)CSc2nnc(COc3ccc(Cl)cc3)o2)CC1
C[C@@H]1CN([C@H](C)CO)C(=O)c2cc(NC(=O)Cc3cn(C)c4ccccc34)ccc2O[C@@H]1CN(C)S(=O)(=O)c1ccc(F)cc1
CCc1nc2ccc(C(=O)N(CC)CC(=O)Nc3c(F)cccc3F)cc2nc1CC
COc1cc(C2C(C(C)=O)=C(O)C(=O)N2CCc2c[nH]c3ccccc23)ccc1O (centres undefined)
COc1ccccc1NS(=O)(=O)c1cccc(C(=O)NCC2(N(C)C)CCCCC2)c1
COCC(=O)N(C)C1(c2nnnn2CCOC(=O)Nc2ccc(Cl)cc2)CCCCC1
C[C@@H]1CN([C@@H](C)CO)C(=O)c2cccc(NS(C)(=O)=O)c2O[C@@H]1CN(C)Cc1ccc(Oc2ccccc2)cc1
CC1CC(C)CN(C(=O)COC(=O)c2ccc[nH]c2=O)C1 (centres undefined)
O=C(c1cc([N+](=O)[O-])ccc1N1CCOCC1)N1CCN(c2ccc([N+](=O)[O-])cc2)CC1
CN(C)CCCN(C(=O)c1ccc(S(=O)(=O)N2CCc3ccccc32)cc1)c1nc2c(Cl)cccc2s1
Cc1ccc2c(=O)n3c(nc2c1)C(Cc1ccc(O)cc1)NC(=O)c1cccnc1-3 (centres undefined)
CCn1c(SCC(=O)NC2CC2)nnc1-c1ccccc1
CCOC(=O)CN(c1ccccc1)S(=O)(=O)c1ccc(F)cc1
CC1(C(=O)Nc2cccc3c2CCCC3)CCN1C(=O)c1cccc(F)c1 (centres undefined)
CN(CCC(=O)Nc1ccc(Br)cc1)Cc1ccccc1
Cc1nnc(N/N=C/c2ccc(-c3ccccc3F)o2)n1N
COc1ccc(C2c3ccc(O)cc3Oc3ncn(CCCO)c(=N)c32)cc1 (centres undefined)
CCc1ccc2[nH]c(=O)c(CN(Cc3ccccc3OC)Cc3nnnn3Cc3ccco3)cc2c1
CN(C)c1ccc(C2(O)C(=O)c3ccccc3C2=O)cc1
O=C1N[C@@H](Cc2c[nH]c3ccccc23)COC(=O)[C@@H](Cc2ccc(F)cc2)C/C=C\C[C@H]1CC(=O)N(CCO)Cc1ccccc1
CN(C)CCN(C(=O)c1ccc(S(=O)(=O)N2CCc3ccccc32)cc1)c1nc2ccc(F)cc2s1
C[C@@H]1CN([C@@H](C)CO)C(=O)Cc2cc(NC(=O)Nc3ccccc3)ccc2O[C@H]1CN(C)Cc1ccccc1
Cc1ccc(N(Cc2ccccc2)C(=O)c2cccc(S(=O)(=O)N3CC(C)OC(C)C3)c2)cc1 (centres undefined)
Cc1[nH]c2ccc(C(=O)NC3CCCC3)cc2c1C
Cc1cc(C)cc(OCC(=O)Nc2ccccc2C(=O)N2CCOCC2)c1
COc1cccc(/C=N/NC(=O)CNC(=O)C(c2ccccc2)c2ccccc2)c1O
Cc1nnc(SCc2cc(=O)oc3cc(O)ccc23)n1Cc1ccccc1
O=C(NC(=S)Nc1cccc(NC(=O)c2ccccc2)c1)c1cccc([N+](=O)[O-])c1
CCCNC(=O)c1cccc(COc2ccccc2OC)c1
O=C(NCCc1c[nH]c2ccccc12)/C(=C\c1cccnc1)NC(=O)c1ccccc1Br
COc1ccc(Cl)cc1NC(=O)COC(=O)C1CC1
Cc1cc(Cl)ccc1OCc1n[nH]c(=S)n1C1CCCCC1
CC(=O)c1cc(-c2ccccc2)n(CC(=O)Nc2cccc(C)c2)c1C
CCOC(=O)c1oc2cccc(O)c2c1CN(Cc1ccccc1)C(C)=O
Cc1ccc(N2CC(C(=O)N3CCCCCC3)CC2=O)cc1 (centres undefined)
CCOc1cc(/C=C/C(=O)c2ccc(O)cc2)ccc1OCC(=O)N(C)C
CC(=O)C1=C(O)C(=O)N(CCc2c[nH]c3ccccc23)C1c1cccc(O)c1 (centres undefined)
CCOc1ccc(C(=O)NCC(=O)OCC(=O)N(C)CC(=O)Nc2ccccc2CC)cc1OCC
